The results in this text go back to PubChem BioAssay (NCATS).

Results filed as inconclusive are left out. Active and inactive are the calls of the source. The call rests on the fitted dose curve; in most records, active means well fitted inhibition curve with a large enough effect; inconclusive means small, poorly fitted or top-dose-only effect; inactive means flat fitted curve, though single readings scatter.

The subject of the test is HACAT. Description: qHTS assay to identify novel small-molecules to repurpose for Merkel cell carcinoma treatment (AID 1296009). Further: nearly all actives have a fitted effect of over 60% in size. The following applies: MCC and control cell lines, CellTiter-Glo viability, 72 h; at 44.8 µM (top of the series) unless noted. In short, it runs like this:
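Cell viability, measured as CellTiter-Glo luminescence, was normalized between DMSO and no-cell wells. The cells had been exposed to 8- or 11-point compound dilutions for 72 hr at 37 degree celsius.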
Turning to `CC1=CC(=O)C2C(C)(C)CCCC2(C)C12CCC1(COC(=O)C1)O2` (centres undefined), the call was inactive.

In the case of `CCOc1ccc(C(Nc2ccccn2)c2ccc3ccc(C)nc3c2O)cc1C` (centres undefined), the call was inactive.

In the case of `C/C=C/C=C/C=C/C(=O)O[C@@H]1C=C(CO)C(O)(C(=O)O)[C@@]2(C)CCCC(C)(C)[C@H]12` (some centres undefined), the outcome was “inactive [at 17.4 µM]”.

As to `CC(=O)O[C@@H]1[C@H](O[C@@H]2OC[C@](O)(CO)[C@H]2O)[C@@H](O[C@@H]2O[C@@H](C)[C@H](O)[C@@H](O)[C@H]2O)[C@H](OC(=O)[C@]23CCC(C)(C)C[C@H]2C2=CCC4[C@@]5(C)C[C@H](O)[C@H](O[C@@H]6O[C@H](C(=O)O)[C@@H](O)[C@H](O)[C@H]6O)[C@@](C)(C(=O)O)C5CC[C@@]4(C)[C@]2(C)CC3)O[C@@H]1C` (some centres undefined), the outcome was “inactive [at 9.27 µM]”.

Regarding `COc1ccc(/C=C/C(=O)O[C@@H]2[C@@H](O)[C@H](C)O[C@@H](OC3C4C=COC(O[C@@H]5O[C@H](CO)[C@@H](O)[C@H](O)[C@H]5O)C4C4(CO)OC34)[C@@H]2O)cc1OC` (some centres undefined), the outcome is “inactive [at 17.4 µM]”.

As to `COc1cc(C/C(=C/NC(C)=O)N(CC(=O)Cc2ccccc2)C(C)=O)cc2c1OCO2`, the outcome is “inactive [at 17.4 µM]”.

For the molecule `C[C@@H]1O[C@@H](O[C@H]2[C@H](O[C@H]3[C@H](O[C@H]4CC[C@@]5(C)C(CC[C@]6(C)C5CC=C5[C@@H]7CC(C)(C(=O)O)C[C@@H](O)[C@]7(C)CC[C@]56C)[C@@]4(C)CO)O[C@H](C(=O)O)[C@@H](O)[C@@H]3O)O[C@H](CO)[C@H](O)[C@@H]2O)[C@H](O)[C@H](O)[C@H]1O` (some centres undefined), the outcome was “inactive [at 9.27 µM]”.

Take `CC(C)CC(=O)O[C@@H]1OC=C(CO[C@@H]2O[C@H](CO[C@@H]3O[C@H](CO)[C@@H](O)[C@H](O)[C@H]3O)[C@@H](O)[C@H](O)[C@H]2O)[C@H]2C[C@H](O)[C@@H](CO)[C@@H]12`: the outcome is “inactive [at 17.4 µM]”.

As to `Cc1nnc(C(C)C)n1C1CC2CCC(C1)N2CCC(NC(=O)C1CCC(F)(F)CC1)c1ccccc1` (centres undefined), the molecule was called inactive.

Take `CC(C)C(C#N)O[C@@H]1O[C@H](CO[C@@H]2OC[C@](O)(CO)[C@H]2O)[C@@H](O)[C@H](O)[C@H]1O` (some centres undefined): the result was inactive.

`CC(C)[C@H]1CCC(CO)=C[C@@H]1/C=C(\CO)C(=O)O`: the outcome was inactive.

Turning to `COc1cc(/C=C/C(=O)OC[C@H]2O[C@H](O[C@]3(CO)O[C@H](CO)[C@@H](O)[C@@H]3O)[C@H](O)[C@@H](O)[C@@H]2O)cc(OC)c1O`, the outcome is “inactive [at 17.4 µM]”.

Regarding `CC(=O)N1c2ccccc2C2(O)CC3C(=O)NC(CC(C)C)C(=O)N3C12` (centres undefined), the molecule was called inactive.

With `O=C(/C=C/c1ccc(O)cc1)OCC1=CC2OC(=O)C3=CO[C@@H](O[C@@H]4O[C@H](CO)[C@@H](O)[C@H](O)[C@H]4O)[C@H]1[C@@H]32` (some centres undefined), the outcome is “inactive [at 17.4 µM]”.

For the molecule `CC1CCC2C(C(=O)O)=CC3C(O)C(C)(C)CC123` (centres undefined), the outcome was inactive.

Consider `COc1cc(/C=C/C(=O)OC2[C@H](O)CC(O)(C(=O)O)C[C@H]2O)ccc1O` (some centres undefined), for which the outcome was inactive.

Regarding `COC(=O)C[C@@H]1C(C(=O)O)=CO[C@@H](O[C@@H]2O[C@H](CO)[C@@H](O)[C@H](O)[C@H]2O)/C1=C\COC(=O)/C=C\c1ccccc1`, the outcome was “inactive [at 17.4 µM]”.

Consider `O=C1C[C@@H](c2ccc(O)cc2)Oc2cc(O)ccc21`, for which the call was inactive.

`C[C@H](NCc1ccc(OCc2ccccc2F)cc1)C(N)=O`: the molecule was called inactive.

Take `C=C1CCC2C(C)(CO[C@@H]3O[C@H](CO)[C@@H](O)[C@H](O)[C@H]3O)C(O)CCC2(C)C1C(=O)CC1=CCOC1=O` (some centres undefined): the outcome was “inactive [at 17.4 µM]”.

`CCOC(=O)c1c(C)nn(-c2cccc([N+](=O)[O-])c2)c1C`: the result was inactive.

For the molecule `OCCc1ccc(O[C@@H]2O[C@H](CO)[C@@H](O)[C@H](O)[C@H]2O)c(O)c1`, the result was inactive.

For the molecule `CC(=O)O[C@H]1C[C@@H]2[C@]3(CC[C@]4(C)[C@@H](C5(C)CCC(C(C)(C)O)O5)[C@@H](O)C[C@@]24C)C[C@@]32CC[C@H](O[C@@H]3OC[C@@H](O)[C@H](O)[C@H]3O)C(C)(C)[C@H]12` (some centres undefined), the outcome is “inactive [at 17.4 µM]”.

As to `CC(C)(O)C1CCC2(C)C3C(O)C4C(C13)C42CO` (centres undefined), the result was inactive.

As for `CCC(CCO[C@@H]1O[C@H](CO[C@H]2OC[C@](O)(CO)[C@H]2O)[C@@H](O)[C@H](O)[C@H]1O)C(C)(C)O` (some centres undefined), the outcome is “inactive [at 17.4 µM]”.

Regarding `C=CC1C(O[C@@H]2O[C@H](CO)[C@@H](O)[C@H](O)[C@H]2O)OC=C(C(=O)OC)C1CC(=O)O` (some centres undefined), the outcome is “inactive [at 17.4 µM]”.

Take `CC1=CC(=O)C[C@H]2[C@@H]1CC[C@@H](C)[C@]21CO[C@H](c2ccoc2)C1=O`: the call was inactive.

As for `CC1CC(O)CC(C)(C)C1(O)CCO` (centres undefined), the outcome is “inactive [at 92 µM]”.

In the case of `CCCOc1ccn2c(C(C)=O)cc(-c3ccccc3S(C)(=O)=O)c2c1`, the result was inactive.

In the case of `O=C(COc1ccc(Cl)cc1)NC1CCC(NC(=O)COc2ccc(Cl)cc2)CC1` (centres undefined), the outcome was inactive.

Regarding `CCCCCCc1cccc(NC(=O)[C@H](N)CCP(=O)(O)O)c1`, the outcome is “inactive [at 9.27 µM]”.

For the molecule `NC(=O)c1cccc(-c2cc(O)cc(OC(=O)NC3CCCCC3)c2)c1`, the outcome is “inactive [at 17.4 µM]”.

With `COC(=O)C1C(CC(C)=O)C=CC(O)C12Oc1cc(C)cc(O)c1C2=O` (centres undefined), the call was inactive.

Regarding `Cc1cc(C)cc(NC(=O)Cc2ccc(OC(C)(C)C(=O)O)cc2)c1`, the outcome was inactive.

For the molecule `C[C@@H]1CC[C@]2(C)C(C[C@@H](O)[C@H](O)[C@]23CO3)[C@@]1(C)CCc1ccoc1` (some centres undefined), the call was inactive.

Turning to `CCC(C)/C=C(C)/C=C/C1=CC2=C(Cl)C(=O)C(C)(OC(C)=O)C(=O)C2=CN1C1CCCCN(C(CCC(N)=O)C(=O)O)C1=O` (centres undefined), the outcome is “inactive [at 17.4 µM]”.

With `CC1(C)CC[C@]2(C(=O)O)CC[C@]3(C)C(=CCC4[C@@]5(C)CCC(O[C@@H]6OC[C@H](O)[C@H](O)[C@H]6O[C@@H]6O[C@H](CO)[C@@H](O)[C@H](O)[C@H]6O)[C@@](C)(CO)C5CC[C@]43C)[C@@H]2C1` (some centres undefined), the outcome is “inactive [at 17.4 µM]”.

Regarding `Cc1cccc(-c2[nH]c(CNc3ccccc3F)nc2-c2ccc3ncnn3c2)n1`, the molecule was called inactive.

With `CCc1cc2c(=O)c(-c3nc4ccccc4s3)coc2c(CN2CCCCC2)c1O`, the outcome was “inactive [at 17.4 µM]”.
